Values joined by “and” are separate entries in the source; they are usually repeats but may differ in a detail not shown here. Equal entries are not always repeated. The campaign covered roughly 5,500 compounds. About 2,000 (36%) were called active. About 18% were inconclusive and are not listed. No stated cut-off is given here; in the data, active means normalized growth mostly below about 0.91 (no sharp cut-off); inconclusive means no clear call, values can overlap the other calls; inactive means mostly above about 0.92. Some of the results follow.
Assay: chemical genetic growth profiling, strain panel (AID 1159580);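 further: tested at 20 µM; growth read once vehicle control cultures reached saturation at 30 °C; 1 = growth at the plate median or of vehicle wells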
Conditions: S. cerevisiae deletion strains, growth OD

Measured: normalized growth

CC(=O)O[C@H]1C[C@@H](OC(C)=O)C(C)(C)C2C[C@@H](O)[C@]3(C)C(CC[C@@]4(C)[C@H](c5ccoc5)OC(=O)[C@H]5O[C@]543)[C@]21C (stereo not given in full)
inactive: locus YAL021C, strain ccr4, stronger effect = lower value 1.05 | locus YAL026C, strain drs2, stronger effect = lower value 0.985 | locus YAL030W, strain snc1, stronger effect = lower value 0.995 | locus YBL061C, strain skt5, stronger effect = lower value 0.992 | locus YBR009C, strain hhf1, stronger effect = lower value 1 | locus YBR021W, strain FUR4, stronger effect = lower value 1.01 | locus YBR023C, strain chs3, stronger effect = lower value 1 | locus YBR171W, strain sec66, stronger effect = lower value 0.96 | locus YBR229C, strain ROT2, stronger effect = lower value 0.947 | locus YBR231C, strain swc5, stronger effect = lower value 0.977 | locus YBR279W, strain paf1, stronger effect = lower value 0.996 | locus YCL011C, strain gbp2, stronger effect = lower value 0.996 | locus YCL016C, strain dcc1, stronger effect = lower value 1.03 | locus YCL029C, strain bik1, stronger effect = lower value 0.971 | locus YCL069W, strain vba3, stronger effect = lower value 0.969 | locus YCR088W, strain abp1, stronger effect = lower value 0.983 | locus YDL005C, strain med2, stronger effect = lower value 1.01 | locus YDL035C, strain GPR1, stronger effect = lower value 0.965 | locus YDL040C, strain nat1, stronger effect = lower value 0.976 | locus YDL074C, strain BRE1, stronger effect = lower value 0.939 | locus YDL101C, strain DUN1, stronger effect = lower value 0.992 | locus YDL185W, strain tfp1, stronger effect = lower value 0.956 | locus YDL192W, strain arf1, stronger effect = lower value 0.977 | locus YDR001C, strain nth1, stronger effect = lower value 0.989 | locus YDR069C, strain doa4, stronger effect = lower value 0.981 | locus YDR101C, strain arx1, stronger effect = lower value 0.954 | locus YDR137W, strain rgp1, stronger effect = lower value 0.987 | locus YDR159W, strain sac3, stronger effect = lower value 0.936 | locus YDR162C, strain NBP2, stronger effect = lower value 0.948 | locus YDR195W, strain ref2 0.935 | locus YDR297W, strain sur2, stronger effect = lower value 0.992 | locus YDR318W, strain mcm21, stronger effect = lower value 0.982 | locus YDR334W, strain swr1, stronger effect = lower value 0.993 | locus YDR335W, strain msn5, stronger effect = lower value 0.99 | locus YDR388W, stronger effect = lower value 0.99 | locus YDR392W, strain spt3, stronger effect = lower value 0.966 | locus YDR502C, strain sam2, stronger effect = lower value 0.996 | locus YEL003W, strain gim4, stronger effect = lower value 0.977 | locus YEL037C, strain rad23, stronger effect = lower value 0.989 | locus YEL061C, strain CIN8 (second series), stronger effect = lower value 0.982 | locus YER015W, strain faa2, stronger effect = lower value 0.997 | locus YER016W, strain bim1, stronger effect = lower value 0.977 | locus YER110C, stronger effect = lower value 0.966 | locus YER111C, strain swi4, stronger effect = lower value 0.975 | locus YER155C, strain BEM2 (second series), stronger effect = lower value 1.02 | locus YER155C, strain BEM2, stronger effect = lower value 1.02 | locus YER167W, strain BCK2, stronger effect = lower value 0.995 | locus YFR010W, strain ubp6, stronger effect = lower value 0.963 | locus YGL078C, strain dbp3, stronger effect = lower value 0.978 | locus YGL086W, strain mad1, stronger effect = lower value 0.997 | locus YGL167C, strain pmr1, stronger effect = lower value 1 | locus YGL173C, strain kem1, stronger effect = lower value 0.962 | locus YGL227W, strain vid30, stronger effect = lower value 0.986 | locus YGL240W, strain doc1, stronger effect = lower value 0.973 | locus YGL248W, strain PDE1, stronger effect = lower value 0.97 | locus YGR078C, strain PAC10, stronger effect = lower value 1.01 | locus YGR135W, strain pre9, stronger effect = lower value 1.04 | locus YGR252W, strain gcn5, stronger effect = lower value 0.941 | locus YHR013C, strain ard1, stronger effect = lower value 0.997 | locus YHR027C, strain rpn1, stronger effect = lower value 0.986 | locus YHR030C, strain SLT2, stronger effect = lower value 0.982 | locus YHR079C, strain IRE1 (second series), stronger effect = lower value 0.986 | locus YHR079C, strain IRE1, stronger effect = lower value 0.999 | locus YHR094C, strain hxt1, stronger effect = lower value 0.975 | locus YHR129C, strain ARP1, stronger effect = lower value 0.988 | locus YHR142W, strain chs7, stronger effect = lower value 0.977 | locus YHR200W, strain rpn10, stronger effect = lower value 0.979 | locus YIL066C, strain RNR3, stronger effect = lower value 0.935 | locus YIL073C, strain SPO22, stronger effect = lower value 0.893 | locus YIL125W, strain kgd1, stronger effect = lower value 0.989 | locus YIR030C, strain dcg1, stronger effect = lower value 0.989 | locus YJL092W, strain hpr5, stronger effect = lower value 0.99 | locus YJL095W, strain BCK1 (second series), stronger effect = lower value 0.973 | locus YJL095W, strain BCK1, stronger effect = lower value 1.03 and 0.979 | locus YJL115W, strain asf1, stronger effect = lower value 0.996 | locus YJL129C, strain trk1, stronger effect = lower value 0.96 | locus YJL134W, strain LCB3, stronger effect = lower value 0.977 | locus YJL154C, strain vps35, stronger effect = lower value 0.995 | locus YJL164C, strain tpk1, stronger effect = lower value 1.01 | locus YJL166W, strain qcr8, stronger effect = lower value 0.955 | locus YJL168C, strain set2, stronger effect = lower value 0.995 | locus YJL187C, strain SWE1 (second series), stronger effect = lower value 1.01 | locus YJR043C, strain POL32, stronger effect = lower value 0.942 | locus YJR066W, strain TOR1, stronger effect = lower value 0.935
active: locus YGL253W, strain hxk2, stronger effect = lower value 0.897
